Results as given in article PMC12529666, “Dysregulation of AGO2-miRNA dynamics underlies the AGO2-associated Lessel–Kreienkamp syndrome”.

B1: GCACTCCG (ssRNA)
RNA 1: GAGUUCUACAGUCCGACGAUCCCAACGCACUCCGCACCUGGAAUUCUCGGGUGCCAA
RNA 2: UGGAGUGUGACAAUGGUGUUUG
DNA 1: GATCGTCGGACTGTAGAACTC
DNA 2: TTGGCACCCGAGAATTCCA
modifications: constant regions annealed to DNA blockers; guide miR-122 5' phosphate
B2: GTGCTCCA (ssRNA)
RNA 1: GAGUUCUACAGUCCGACGAUCCCAACGUGCUCCACACCUGGAAUUCUCGGGUGCCAA
RNA 2: UGGAGUGUGACAAUGGUGUUUG
DNA 1: GATCGTCGGACTGTAGAACTC
DNA 2: TTGGCACCCGAGAATTCCA
modifications: constant regions annealed to DNA blockers; guide miR-122 5' phosphate
B3: ATACTTCA (ssRNA)
RNA 1: GAGUUCUACAGUCCGACGAUCCCAACAUACUUCACACCUGGAAUUCUCGGGUGCCAA
RNA 2: UGGAGUGUGACAAUGGUGUUUG
DNA 1: GATCGTCGGACTGTAGAACTC
DNA 2: TTGGCACCCGAGAATTCCA
modifications: constant regions annealed to DNA blockers; guide miR-122 5' phosphate
B4: GTGCTCCG (ssRNA)
RNA 1: GAGUUCUACAGUCCGACGAUCCCAACGUGCUCCGCACCUGGAAUUCUCGGGUGCCAA
RNA 2: UGGAGUGUGACAAUGGUGUUUG
DNA 1: GATCGTCGGACTGTAGAACTC
DNA 2: TTGGCACCCGAGAATTCCA
modifications: constant regions annealed to DNA blockers; guide miR-122 5' phosphate
B5: ATGTTCCA (ssRNA)
RNA 1: GAGUUCUACAGUCCGACGAUCCCAACAUGUUCCACACCUGGAAUUCUCGGGUGCCAA
RNA 2: UGGAGUGUGACAAUGGUGUUUG
DNA 1: GATCGTCGGACTGTAGAACTC
DNA 2: TTGGCACCCGAGAATTCCA
modifications: constant regions annealed to DNA blockers; guide miR-122 5' phosphate
B6: GCACTCTA (ssRNA)
RNA 1: GAGUUCUACAGUCCGACGAUCCCAACGCACUCUACACCUGGAAUUCUCGGGUGCCAA
RNA 2: UGGAGUGUGACAAUGGUGUUUG
DNA 1: GATCGTCGGACTGTAGAACTC
DNA 2: TTGGCACCCGAGAATTCCA
modifications: constant regions annealed to DNA blockers; guide miR-122 5' phosphate
B7: ATACTTTA (ssRNA)
RNA 1: GAGUUCUACAGUCCGACGAUCCCAACAUACUUUACACCUGGAAUUCUCGGGUGCCAA
RNA 2: UGGAGUGUGACAAUGGUGUUUG
DNA 1: GATCGTCGGACTGTAGAACTC
DNA 2: TTGGCACCCGAGAATTCCA
modifications: constant regions annealed to DNA blockers; guide miR-122 5' phosphate
B8: GCACCCCA (ssRNA)
RNA 1: GAGUUCUACAGUCCGACGAUCCCAACGCACCCCACACCUGGAAUUCUCGGGUGCCAA
RNA 2: UGGAGUGUGACAAUGGUGUUUG
DNA 1: GATCGTCGGACTGTAGAACTC
DNA 2: TTGGCACCCGAGAATTCCA
modifications: constant regions annealed to DNA blockers; guide miR-122 5' phosphate
B9: GCACTCTG (ssRNA)
RNA 1: GAGUUCUACAGUCCGACGAUCCCAACGCACUCUGCACCUGGAAUUCUCGGGUGCCAA
RNA 2: UGGAGUGUGACAAUGGUGUUUG
DNA 1: GATCGTCGGACTGTAGAACTC
DNA 2: TTGGCACCCGAGAATTCCA
modifications: constant regions annealed to DNA blockers; guide miR-122 5' phosphate
B10: GCGTCTCA (ssRNA)
RNA 1: GAGUUCUACAGUCCGACGAUCCCAACGCGUCUCACACCUGGAAUUCUCGGGUGCCAA
RNA 2: UGGAGUGUGACAAUGGUGUUUG
DNA 1: GATCGTCGGACTGTAGAACTC
DNA 2: TTGGCACCCGAGAATTCCA
modifications: constant regions annealed to DNA blockers; guide miR-122 5' phosphate
B11: ACGCTCCA (ssRNA)
RNA 1: GAGUUCUACAGUCCGACGAUCCCAACACGCUCCACACCUGGAAUUCUCGGGUGCCAA
RNA 2: UGGAGUGUGACAAUGGUGUUUG
DNA 1: GATCGTCGGACTGTAGAACTC
DNA 2: TTGGCACCCGAGAATTCCA
modifications: constant regions annealed to DNA blockers; guide miR-122 5' phosphate
B12: GTATTCCA (ssRNA)
RNA 1: GAGUUCUACAGUCCGACGAUCCCAACGUAUUCCACACCUGGAAUUCUCGGGUGCCAA
RNA 2: UGGAGUGUGACAAUGGUGUUUG
DNA 1: GATCGTCGGACTGTAGAACTC
DNA 2: TTGGCACCCGAGAATTCCA
modifications: constant regions annealed to DNA blockers; guide miR-122 5' phosphate
B13: ATATTTCA (ssRNA)
RNA 1: GAGUUCUACAGUCCGACGAUCCCAACAUAUUUCACACCUGGAAUUCUCGGGUGCCAA
RNA 2: UGGAGUGUGACAAUGGUGUUUG
DNA 1: GATCGTCGGACTGTAGAACTC
DNA 2: TTGGCACCCGAGAATTCCA
modifications: constant regions annealed to DNA blockers; guide miR-122 5' phosphate
B14: ATGTCCCA (ssRNA)
RNA 1: GAGUUCUACAGUCCGACGAUCCCAACAUGUCCCACACCUGGAAUUCUCGGGUGCCAA
RNA 2: UGGAGUGUGACAAUGGUGUUUG
DNA 1: GATCGTCGGACTGTAGAACTC
DNA 2: TTGGCACCCGAGAATTCCA
modifications: constant regions annealed to DNA blockers; guide miR-122 5' phosphate
B15: GTATCCCA (ssRNA)
RNA 1: GAGUUCUACAGUCCGACGAUCCCAACGUAUCCCACACCUGGAAUUCUCGGGUGCCAA
RNA 2: UGGAGUGUGACAAUGGUGUUUG
DNA 1: GATCGTCGGACTGTAGAACTC
DNA 2: TTGGCACCCGAGAATTCCA
modifications: constant regions annealed to DNA blockers; guide miR-122 5' phosphate
B16: GCACTTCA (ssRNA)
RNA 1: GAGUUCUACAGUCCGACGAUCCCAACGCACUUCACACCUGGAAUUCUCGGGUGCCAA
RNA 2: UGGAGUGUGACAAUGGUGUUUG
DNA 1: GATCGTCGGACTGTAGAACTC
DNA 2: TTGGCACCCGAGAATTCCA
modifications: constant regions annealed to DNA blockers; guide miR-122 5' phosphate
B17: ATGCTTCA (ssRNA)
RNA 1: GAGUUCUACAGUCCGACGAUCCCAACAUGCUUCACACCUGGAAUUCUCGGGUGCCAA
RNA 2: UGGAGUGUGACAAUGGUGUUUG
DNA 1: GATCGTCGGACTGTAGAACTC
DNA 2: TTGGCACCCGAGAATTCCA
modifications: constant regions annealed to DNA blockers; guide miR-122 5' phosphate
B18: GCATTCCA (ssRNA)
RNA 1: GAGUUCUACAGUCCGACGAUCCCAACGCAUUCCACACCUGGAAUUCUCGGGUGCCAA
RNA 2: UGGAGUGUGACAAUGGUGUUUG
DNA 1: GATCGTCGGACTGTAGAACTC
DNA 2: TTGGCACCCGAGAATTCCA
modifications: constant regions annealed to DNA blockers; guide miR-122 5' phosphate
B19: ACACCCTA (ssRNA)
RNA 1: GAGUUCUACAGUCCGACGAUCCCAACACACCCUACACCUGGAAUUCUCGGGUGCCAA
RNA 2: UGGAGUGUGACAAUGGUGUUUG
DNA 1: GATCGTCGGACTGTAGAACTC
DNA 2: TTGGCACCCGAGAATTCCA
modifications: constant regions annealed to DNA blockers; guide miR-122 5' phosphate

How the values were obtained:
Experiment in all cases: RNA Bind-n-Seq (nitrocellulose filter binding and sequencing); miR-122 guide loaded in AGO2; 60 min incubation; 30 mM Tris pH 8.0, 100 mM potassium acetate, 2 mM magnesium acetate, 0.5 mM TCEP, 0.005% NP-40, 0.01 mg/ml yeast tRNA; 3 nM AGO2-miR-122, 100 nM RNA library; 60; high values mean tight binding
Settings in all cases: protein: recombinant; tags: His6 (N-terminal, pFastBac HTA)
[1] = molecular target: AGO2 WT (phosphosite mutant background) (Homo sapiens, UniProt Q9UKV8 1-859, S387D;S824A;S828D;S831D;S834A)
Chain of AGO2 WT (phosphosite mutant background) (Q9UKV8 whole entry S387D/S824A/S828D/S831D/S834A): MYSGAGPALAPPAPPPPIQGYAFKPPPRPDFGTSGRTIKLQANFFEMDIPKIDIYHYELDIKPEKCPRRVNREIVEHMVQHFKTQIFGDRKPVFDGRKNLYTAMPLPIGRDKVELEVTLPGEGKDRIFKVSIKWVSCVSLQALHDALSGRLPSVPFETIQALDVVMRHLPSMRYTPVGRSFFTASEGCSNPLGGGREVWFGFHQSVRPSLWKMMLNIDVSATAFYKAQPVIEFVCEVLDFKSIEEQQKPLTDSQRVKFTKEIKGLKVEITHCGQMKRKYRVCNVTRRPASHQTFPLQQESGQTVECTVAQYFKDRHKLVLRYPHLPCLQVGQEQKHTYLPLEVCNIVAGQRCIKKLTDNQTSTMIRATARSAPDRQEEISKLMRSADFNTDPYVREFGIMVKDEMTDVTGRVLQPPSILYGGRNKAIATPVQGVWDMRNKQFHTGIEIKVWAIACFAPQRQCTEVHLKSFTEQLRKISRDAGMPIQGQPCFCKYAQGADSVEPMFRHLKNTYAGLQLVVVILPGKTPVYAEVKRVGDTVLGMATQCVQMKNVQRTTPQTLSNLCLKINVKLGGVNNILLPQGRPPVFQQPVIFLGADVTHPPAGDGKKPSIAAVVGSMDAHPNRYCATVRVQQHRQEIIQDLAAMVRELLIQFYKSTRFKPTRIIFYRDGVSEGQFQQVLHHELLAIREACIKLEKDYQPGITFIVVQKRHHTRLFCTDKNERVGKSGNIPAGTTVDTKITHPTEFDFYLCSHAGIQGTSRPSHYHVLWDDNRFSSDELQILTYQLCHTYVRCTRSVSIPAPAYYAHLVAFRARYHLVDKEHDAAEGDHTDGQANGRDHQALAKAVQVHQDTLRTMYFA
Procedure, shortened: (§1)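 Fold enrichment is each target's read fraction divided by its read fraction in the input library. Sf9 insect cells expressed His-tagged AGO2 from baculovirus; the protein was loaded with a synthetic guide RNA and purified by Ni-NTA and a biotinylated capture oligo. The bound RNA was extracted, reverse-transcribed, barcode-amplified and sequenced on Illumina.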

[2] = molecular target: AGO2 L192P (Homo sapiens, UniProt Q9UKV8 1-859, L192P;S387D;S824A;S828D;S831D;S834A)
Chain of AGO2 L192P (Q9UKV8 whole entry L192P/S387D/S824A/S828D/S831D/S834A): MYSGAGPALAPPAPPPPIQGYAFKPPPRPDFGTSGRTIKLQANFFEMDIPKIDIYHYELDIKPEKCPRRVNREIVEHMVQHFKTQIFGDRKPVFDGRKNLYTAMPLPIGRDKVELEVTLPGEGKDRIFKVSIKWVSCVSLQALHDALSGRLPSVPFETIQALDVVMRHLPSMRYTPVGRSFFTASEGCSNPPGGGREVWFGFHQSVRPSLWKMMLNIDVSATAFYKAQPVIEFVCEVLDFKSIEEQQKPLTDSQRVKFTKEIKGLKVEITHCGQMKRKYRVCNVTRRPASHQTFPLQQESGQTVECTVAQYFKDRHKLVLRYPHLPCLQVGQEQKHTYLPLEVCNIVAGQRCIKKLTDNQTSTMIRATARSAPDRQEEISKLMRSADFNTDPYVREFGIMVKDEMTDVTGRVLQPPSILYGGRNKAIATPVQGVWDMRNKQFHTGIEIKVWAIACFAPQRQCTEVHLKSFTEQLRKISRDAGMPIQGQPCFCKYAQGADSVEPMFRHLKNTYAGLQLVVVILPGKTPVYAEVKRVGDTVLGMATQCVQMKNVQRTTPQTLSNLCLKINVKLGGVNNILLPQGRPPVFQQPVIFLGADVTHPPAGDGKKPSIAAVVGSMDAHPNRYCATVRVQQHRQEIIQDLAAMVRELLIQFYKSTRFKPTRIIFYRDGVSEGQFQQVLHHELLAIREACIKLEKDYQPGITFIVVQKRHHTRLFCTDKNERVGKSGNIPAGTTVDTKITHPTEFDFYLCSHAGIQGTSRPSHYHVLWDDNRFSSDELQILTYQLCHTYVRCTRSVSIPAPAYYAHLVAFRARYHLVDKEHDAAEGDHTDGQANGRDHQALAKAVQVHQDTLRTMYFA
Procedure, shortened: as §1

[3] = molecular target: AGO2 A367P (Homo sapiens, UniProt Q9UKV8 1-859, A367P;S387D;S824A;S828D;S831D;S834A)
Chain of AGO2 A367P (Q9UKV8 whole entry A367P/S387D/S824A/S828D/S831D/S834A): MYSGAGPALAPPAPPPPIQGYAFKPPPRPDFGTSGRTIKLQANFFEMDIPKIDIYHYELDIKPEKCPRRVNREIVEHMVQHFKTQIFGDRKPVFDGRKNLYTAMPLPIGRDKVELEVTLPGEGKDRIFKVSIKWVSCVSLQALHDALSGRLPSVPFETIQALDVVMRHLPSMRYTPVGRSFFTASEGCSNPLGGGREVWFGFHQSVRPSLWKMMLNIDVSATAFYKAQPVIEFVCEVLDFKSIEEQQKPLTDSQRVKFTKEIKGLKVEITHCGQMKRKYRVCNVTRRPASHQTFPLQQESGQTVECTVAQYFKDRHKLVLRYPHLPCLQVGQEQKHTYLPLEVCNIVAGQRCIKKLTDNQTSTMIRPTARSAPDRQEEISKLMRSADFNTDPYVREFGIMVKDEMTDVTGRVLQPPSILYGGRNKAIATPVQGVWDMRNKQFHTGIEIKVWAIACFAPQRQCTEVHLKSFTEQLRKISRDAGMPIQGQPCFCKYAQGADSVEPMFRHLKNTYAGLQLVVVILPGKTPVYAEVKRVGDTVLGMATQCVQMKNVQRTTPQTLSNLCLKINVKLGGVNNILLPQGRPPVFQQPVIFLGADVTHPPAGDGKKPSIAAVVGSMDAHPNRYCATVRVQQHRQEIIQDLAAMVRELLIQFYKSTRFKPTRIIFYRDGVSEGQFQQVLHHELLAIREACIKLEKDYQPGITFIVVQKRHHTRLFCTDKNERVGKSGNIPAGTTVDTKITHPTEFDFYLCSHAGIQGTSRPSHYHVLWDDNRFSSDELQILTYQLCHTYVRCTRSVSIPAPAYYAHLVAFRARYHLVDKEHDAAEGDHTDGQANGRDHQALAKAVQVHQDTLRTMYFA
Procedure, shortened: as §1

[4] = molecular target: AGO2 T357M (Homo sapiens, UniProt Q9UKV8 1-859, T357M;S387D;S824A;S828D;S831D;S834A)
Chain of AGO2 T357M (Q9UKV8 whole entry T357M/S387D/S824A/S828D/S831D/S834A): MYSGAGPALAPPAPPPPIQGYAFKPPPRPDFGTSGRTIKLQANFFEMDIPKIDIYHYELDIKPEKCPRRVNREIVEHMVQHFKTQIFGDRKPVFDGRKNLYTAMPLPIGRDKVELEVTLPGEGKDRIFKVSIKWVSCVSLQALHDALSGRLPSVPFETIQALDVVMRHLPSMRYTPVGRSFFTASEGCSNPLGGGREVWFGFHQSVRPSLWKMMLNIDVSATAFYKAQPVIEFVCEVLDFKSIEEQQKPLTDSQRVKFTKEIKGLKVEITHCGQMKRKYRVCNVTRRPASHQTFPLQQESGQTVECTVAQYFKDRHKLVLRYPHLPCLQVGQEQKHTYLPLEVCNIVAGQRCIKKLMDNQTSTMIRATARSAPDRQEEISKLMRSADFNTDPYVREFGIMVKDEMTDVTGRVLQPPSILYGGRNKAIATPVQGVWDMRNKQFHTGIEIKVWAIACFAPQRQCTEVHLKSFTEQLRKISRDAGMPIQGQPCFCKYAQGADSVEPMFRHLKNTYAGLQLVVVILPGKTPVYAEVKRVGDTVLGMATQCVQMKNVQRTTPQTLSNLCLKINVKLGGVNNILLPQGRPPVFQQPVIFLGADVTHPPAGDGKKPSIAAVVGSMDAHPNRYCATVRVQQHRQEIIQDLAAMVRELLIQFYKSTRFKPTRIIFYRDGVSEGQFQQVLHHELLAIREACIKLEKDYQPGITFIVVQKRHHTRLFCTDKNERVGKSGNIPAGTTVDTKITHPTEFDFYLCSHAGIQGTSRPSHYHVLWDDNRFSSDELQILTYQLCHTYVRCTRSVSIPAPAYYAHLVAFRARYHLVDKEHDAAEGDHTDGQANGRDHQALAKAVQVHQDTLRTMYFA
Procedure, shortened: as §1

[5] = molecular target: AGO2 F182del (Homo sapiens, UniProt Q9UKV8 1-859, S387D;S824A;S828D;S831D;S834A;del182-182)
Chain of AGO2 F182del (Q9UKV8 other isoform, or with tags, fused parts or gaps S387D;S824A;S828D;S831D;S834A;del182-182): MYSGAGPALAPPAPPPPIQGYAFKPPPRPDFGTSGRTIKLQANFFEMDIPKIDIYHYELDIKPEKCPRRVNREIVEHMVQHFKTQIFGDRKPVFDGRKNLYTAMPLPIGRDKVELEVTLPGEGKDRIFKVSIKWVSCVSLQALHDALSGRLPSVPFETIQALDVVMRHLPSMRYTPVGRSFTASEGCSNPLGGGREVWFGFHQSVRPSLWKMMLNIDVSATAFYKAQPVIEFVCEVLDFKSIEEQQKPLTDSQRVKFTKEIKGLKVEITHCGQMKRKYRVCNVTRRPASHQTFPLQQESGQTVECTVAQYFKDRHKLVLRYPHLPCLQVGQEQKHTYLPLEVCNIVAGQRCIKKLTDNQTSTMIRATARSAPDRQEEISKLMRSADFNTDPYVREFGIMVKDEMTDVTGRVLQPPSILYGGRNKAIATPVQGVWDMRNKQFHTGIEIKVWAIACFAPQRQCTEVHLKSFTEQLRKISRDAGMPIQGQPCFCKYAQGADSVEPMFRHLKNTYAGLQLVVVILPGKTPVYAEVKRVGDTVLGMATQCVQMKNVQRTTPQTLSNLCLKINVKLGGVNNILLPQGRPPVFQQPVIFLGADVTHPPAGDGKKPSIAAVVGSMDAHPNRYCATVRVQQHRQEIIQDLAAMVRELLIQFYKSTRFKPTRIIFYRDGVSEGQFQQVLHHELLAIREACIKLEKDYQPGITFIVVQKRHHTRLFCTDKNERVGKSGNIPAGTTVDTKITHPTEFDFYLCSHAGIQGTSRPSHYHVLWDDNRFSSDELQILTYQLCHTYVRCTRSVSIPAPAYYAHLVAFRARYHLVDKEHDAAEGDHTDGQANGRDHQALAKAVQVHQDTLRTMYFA
Procedure, shortened: as §1

Binder | binding signal [1] | binding signal [2] | binding signal [3] | binding signal [4] | binding signal [5]
B1 | 85.3 fold enrichment over input | 60.8 fold enrichment over input | 86.8 fold enrichment over input | 35.6 fold enrichment over input | 69.5 fold enrichment over input
B2 | 0.17 fold enrichment over input | 0.594 fold enrichment over input | 0.522 fold enrichment over input | 0.649 fold enrichment over input | 0.604 fold enrichment over input
B3 | 0.136 fold enrichment over input | 0.646 fold enrichment over input | 0.396 fold enrichment over input | 0.62 fold enrichment over input | 1.33 fold enrichment over input
B4 | 0.149 fold enrichment over input | 0.546 fold enrichment over input | 0.535 fold enrichment over input | 0.617 fold enrichment over input | 0.426 fold enrichment over input
B5 | 0.148 fold enrichment over input | 0.552 fold enrichment over input | 0.299 fold enrichment over input | 0.682 fold enrichment over input | 0.701 fold enrichment over input
B6 | 0.168 fold enrichment over input | 0.562 fold enrichment over input | 0.306 fold enrichment over input | 0.561 fold enrichment over input | 0.786 fold enrichment over input
B7 | 0.121 fold enrichment over input | 0.536 fold enrichment over input | 0.174 fold enrichment over input | 0.643 fold enrichment over input | –
B8 | 0.164 fold enrichment over input | 0.6 fold enrichment over input | 0.263 fold enrichment over input | 0.699 fold enrichment over input | 0.666 fold enrichment over input
B9 | 0.143 fold enrichment over input | 0.491 fold enrichment over input | 0.33 fold enrichment over input | 0.457 fold enrichment over input | 0.887 fold enrichment over input
B10 | 0.14 fold enrichment over input | 0.529 fold enrichment over input | 0.271 fold enrichment over input | 0.646 fold enrichment over input | 0.747 fold enrichment over input
B11 | 5.29 fold enrichment over input | 12.3 fold enrichment over input | 13.1 fold enrichment over input | 2.94 fold enrichment over input | 16.9 fold enrichment over input
B12 | 0.18 fold enrichment over input | 0.545 fold enrichment over input | 0.446 fold enrichment over input | 0.623 fold enrichment over input | 0.898 fold enrichment over input
B13 | 0.141 fold enrichment over input | 0.626 fold enrichment over input | 0.373 fold enrichment over input | 0.697 fold enrichment over input | 1.09 fold enrichment over input
B14 | 0.155 fold enrichment over input | 0.54 fold enrichment over input | 0.303 fold enrichment over input | 0.599 fold enrichment over input | 0.697 fold enrichment over input
B15 | 0.162 fold enrichment over input | 0.517 fold enrichment over input | 0.408 fold enrichment over input | 0.614 fold enrichment over input | 0.832 fold enrichment over input
B16 | 0.149 fold enrichment over input | 0.575 fold enrichment over input | 0.348 fold enrichment over input | 0.655 fold enrichment over input | 0.82 fold enrichment over input
B17 | 0.135 fold enrichment over input | 0.573 fold enrichment over input | 0.309 fold enrichment over input | 0.582 fold enrichment over input | 0.842 fold enrichment over input
B18 | 0.182 fold enrichment over input | 0.661 fold enrichment over input | 0.356 fold enrichment over input | 0.65 fold enrichment over input | 1.01 fold enrichment over input
B19 | 0.142 fold enrichment over input | 0.6 fold enrichment over input | 0.25 fold enrichment over input | 0.636 fold enrichment over input | 0.799 fold enrichment over input
